# From PubChem
# The list is not random: actives were taken first. Their share in the collection is about 2.8%.
# CF NFkB block: inhibitors of cystic fibrosis induced NF-kB; KKLEB NF-kB-GFP reporter, PAF-induced, GFP fluorescence overnight; inhibition, % at 5 µM; 360,000 compounds, 0.86% hits; AID 588850;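 active = at least 50% inhibition at 5 µM, scaled per plate between neutral and stimulator controls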;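 note: PAF is a Pseudomonas aeruginosa culture filtrate used as stimulus; plate controls were PAF-stimulated DMSO wells for no effect and unstimulated DMSO wells for full effect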
# KKLEB tox: CF airway cell cytotoxicity counter-screen. KKLEB CF airway cells viability, ATPlite luminescence, overnight; hits give low values; cells stimulated with P. aeruginosa culture filtrate. 360,000 compounds, 0.36% hits. activity change (cytotoxicity), % at 5 µM. AID 602141;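 active = corrected activity change at or below -50% at 5 µM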
# HIF-2a block: HIF-2a inhibition | 786-0 RCC cells HIF-2a reporter, luciferase luminescence, overnight | inhibition, % at 18.8 µM | 360,000 compounds, 0.72% hits | AID 624352;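 active = inhibition of the luminescence signal of 40% or more relative to plate controls, in a single-dose primary screen at 18.75 µM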
# Peg3 promoter: Peg3 promoter activity inhibition | HeLa PEG-Prom luciferase reporter, luminescence, overnight | inhibition, % at 20 µM | 360,000 compounds, 1.7% hits;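 active = inhibition of at least 50% at 20 µM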
# TRPM1 prom inh: MITF TRPM1 promoter inhibition in SK-MEL-5 cells; 330,000 compounds, 0.83% hits; AID 488899; SK-MEL-5 TRPM1 promoter luciferase, 24 h; inhibition, % at 12.5 µM;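 active = mean inhibition across replicates of 60% or more, whatever share of single replicates reaches that level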
# B2AR ag: activates human beta-2 adrenergic receptor causing internalization; P07550; Am2.2-beta2AR cells, FAP receptor internalization, flow cytometry; response, % (concentration not given with the values); 340,000 compounds, 0.43% hits; AID 504454;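 active = response above a set limit, near 3 SD of response in nonfluorescent compounds, cut at about 42% in these data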
# Target sequence (P07550 whole entry, looked up): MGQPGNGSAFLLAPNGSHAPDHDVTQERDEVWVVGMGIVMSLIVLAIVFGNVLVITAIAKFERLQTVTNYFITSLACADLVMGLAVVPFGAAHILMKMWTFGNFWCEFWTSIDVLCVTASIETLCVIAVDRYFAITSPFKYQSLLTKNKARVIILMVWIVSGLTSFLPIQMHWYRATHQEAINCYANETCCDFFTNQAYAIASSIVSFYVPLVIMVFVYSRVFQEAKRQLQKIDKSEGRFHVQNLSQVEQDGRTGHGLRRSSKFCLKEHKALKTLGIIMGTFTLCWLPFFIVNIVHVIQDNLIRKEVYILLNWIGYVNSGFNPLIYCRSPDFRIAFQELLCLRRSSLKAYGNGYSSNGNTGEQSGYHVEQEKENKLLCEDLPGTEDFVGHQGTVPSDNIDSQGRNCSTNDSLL
# * = called active by the depositor; nt = no result shown.
SMILES,CF NFkB block,KKLEB tox,HIF-2a block,Peg3 promoter,TRPM1 prom inh,B2AR ag
O=C(CCN1CCOCC1)c1ccc2c(c1)OCCO2,-14,3,6,-10,2,-2
Cn1c(N)c(C(=O)N/N=C/c2ccccc2)sc1=S,0,-3,-30,16,14,9
CCCCCCCCNCCS(=O)(=O)NCc1ccccc1,6,-29,-7,64*,-3,10
O=C(NCCOc1ccc(F)cc1)c1ccccc1SCc1ccccc1,4,3,16,60*,-1,35
C[C@H](CO)N1C[C@H](C)[C@H](CN(C)C(=O)CCC(F)(F)F)OCc2cnnn2CCCC1=O,-22,13,12,-3,nt,nt
Cc1ccc(C#CC[N+]2(CC#Cc3ccc(C)cc3)CCCCC2)cc1,35,-24,13,97*,70*,-1
CN1OC[C@@H]2C(=O)N3CCc4c([nH]c5ccccc45)[C@@H]3C[C@@H]21,-9,4,-2,13,nt,nt
CC(=O)C1CCC2C3CCC4=CC(=O)CCC4(C)C3(Br)C(=O)CC12C (stereo unspecified),0,4,-3,12,-1,56*
OCCNc1c2ccccc2nc2c(F)c(F)c(F)c(F)c12,9,-8,97*,101*,81*,-91
CCN1C(=O)CC(c2ccccc2)N(C2CCCC2)c2nc(Nc3ccc(C(=O)NC4CCN(C)CC4)cc3OC)ncc21 (stereo unspecified),-75,-20,11,94*,87*,19
COc1cc(CNCCO)cc(Cl)c1OCc1ccc(Cl)cc1Cl,13,-14,5,105*,7,20
CC(=O)N1CCc2ccccc2C1CC(=O)O (stereo unspecified),-10,0,12,-6,8,4
COc1ccc(/C=C2\SC(=S)N(CCCC(=O)Nc3ccccn3)C2=O)cc1OC,6,-2,40*,17,-9,11
OCCN(CCO)c1ccc(C(c2ccccc2Cl)c2ccc(N(CCO)CCO)cc2Cl)c(Cl)c1,9,10,25,59*,-13,11
COc1ccc(/C=C2\SC(=S)N(CCC(=O)NCCCn3ccnc3)C2=O)cc1,1,0,40*,-35,3,-9
Cc1c(C(=O)NCc2cccs2)sc(=O)n1Cc1ccc(S(=O)(=O)N(C)C)cc1,8,-19,-11,13,nt,nt
Cc1cccc(C)c1-n1nnnc1C(c1ccnc2ccccc12)N1CCN(C(=O)OCc2ccccc2)CC1 (stereo unspecified),nt,nt,19,nt,nt,nt
O=c1[nH]c(=O)n(Cc2ccco2)c2c1C(C(F)(F)F)(C(F)(F)F)N=C(CCc1ccccc1)N2,7,-39,29,55*,6,5
Nc1ccc(Oc2ccccc2-c2ccccc2)cc1,0,6,91*,49,66*,-4
CCC(=O)c1ccc(O)c(OC)c1,10,-3,3,-6,18,-54
O=C(Nc1ccc(C(O)c2ccccc2)cc1)[C@@H]1O[C@H](CO)[C@H](O)[C@H](O)[C@H]1O (stereo partly specified),-37,9,9,5,nt,nt
Cc1cc(N2CCN(C)CC2)nc2ccc(NC(=S)N3CCN(c4cccc(Cl)c4)CC3)cc12,-5,0,12,-12,15,26
Cc1ccnc(N2C(=O)c3cccc4c([N+](=O)[O-])ccc(c34)C2=O)c1,-5,-5,18,108*,13,8
COC(=O)c1c(C)[nH]c(C(=O)OCC(=O)N(CC(C)C)c2c(N)n(Cc3ccccc3)c(=O)[nH]c2=O)c1C,5,-16,16,11,0,15
COC(=O)C1=CN(c2ccc(OC)cc2)C(N)=C(C#N)C1c1ccc(OC)cc1 (stereo unspecified),nt,nt,-19,nt,nt,nt
SMILES,CF NFkB block,KKLEB tox,HIF-2a block,Peg3 promoter,TRPM1 prom inh,B2AR ag
CC1(Cc2ccc(C(F)(F)F)nc2)C(=O)Nc2cc(-c3ccccc3Cl)ccc21 (stereo unspecified),4,0,-9,1,nt,nt
COc1ccc(NC(=O)N(C)C[C@@H]2Oc3cc(Br)ccc3S(=O)(=O)N([C@H](C)CO)C[C@H]2C)cc1,-7,10,5,-6,nt,nt
CCOCCCNC(=O)c1cc2c(-c3ccc(Cl)cc3)nn(C)c2s1,-36,-15,18,11,12,-14
Cc1ccc(OCC(=O)NCCCNC(=O)c2ccccn2)cc1,-5,3,18,17,-8,-2
Cc1ccc(-n2cc(CNCCc3ncc(C)[nH]3)c(-c3ccc(F)cc3)n2)cc1,6,-10,-54,57*,-4,27
CC1(C(=O)O)CCCN(C(=O)c2cc3ccccc3s2)C1 (stereo unspecified),6,-8,8,9,nt,nt
O=C(Nc1ccc(N2CCOCC2)cc1)Nc1ccc2nc(-c3ccco3)c(-c3ccco3)nc2c1,70*,-42,0,47,-13,16
CN1CCN(Cc2c(O)ccc3cc(-c4ccccn4)c(=O)oc23)CC1,19,3,-6,-4,-3,69*
COc1cc(C2C(C#N)=C(C)NC3=C2C(=O)c2ccccc23)cc(OC)c1OC (stereo unspecified),28,-22,-4,23,77*,10
O=c1[nH]c(CSc2nc3ccccc3s2)nc2ccccc12,3,-5,-187,-139,-29,0
CCN(CC)C(=O)C1=C(C)N(CCCN2CCCC2=O)C(=O)C(CC(=O)NCc2cccc3ccccc23)C1 (stereo unspecified),3,5,-4,-11,nt,nt
COc1ccc(CCNCc2ccc(OCc3ccccc3)cc2)cc1,-12,5,-20,29,-1,17
CC(Nc1nc(N2CCNCC2)nc2ccccc12)c1ccccc1 (stereo unspecified),-3,-7,30,102*,54,0
